# Data taken from the supplement of paper PMC9694430.
# Assays:
# Test in all cases: thermal shift delta Tm vs DMSO control; higher = stronger stabilization (binding)
# Details in all cases: 12.5 µM; protein concentration 2 µM
# LOC_OS01G01410-cb001 = system: LOC_OS01G01410-cb001
# How it was run: (§1)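 Purified, E. coli-expressed rice kinase domain constructs were tested by differential scanning fluorimetry in 96-well plates: 19.5 μl of 2 μM kinase in 100 mM potassium phosphate pH 7.5, 150 mM NaCl, 10% glycerol, 5 × SYPRO Orange, plus compound in DMSO. Fluorescence was read from 25°C to 95°C at 0.05°C/s. Melting temperatures came from Boltzmann fits, and the shift is the triplicate mean relative to protein with DMSO alone.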
# LOC_OS01G02750-cb003 = system: LOC_OS01G02750-cb003
# How it was run: as §1
# LOC_OS01G10900-cb004 = system: LOC_OS01G10900-cb004
# How it was run: as §1
# LOC_OS01G13800-cb001 = system: LOC_OS01G13800-cb001
# How it was run: as §1
# LOC_OS01G14860-cb001 = system: LOC_OS01G14860-cb001
# How it was run: as §1
# LOC_OS01G21960-cb002 = system: LOC_OS01G21960-cb002
# How it was run: as §1
# LOC_OS01G39600-cb002 = system: LOC_OS01G39600-cb002
# How it was run: as §1
# LOC_OS01G48390-cb002 = system: LOC_OS01G48390-cb002
# How it was run: as §1
# LOC_OS01G51400-cb002 = system: LOC_OS01G51400-cb002
# How it was run: as §1
# LOC_OS01G52050-cb004 = system: T1, LOC_OS01G52050-cb004
# T1 sequence (whole entry): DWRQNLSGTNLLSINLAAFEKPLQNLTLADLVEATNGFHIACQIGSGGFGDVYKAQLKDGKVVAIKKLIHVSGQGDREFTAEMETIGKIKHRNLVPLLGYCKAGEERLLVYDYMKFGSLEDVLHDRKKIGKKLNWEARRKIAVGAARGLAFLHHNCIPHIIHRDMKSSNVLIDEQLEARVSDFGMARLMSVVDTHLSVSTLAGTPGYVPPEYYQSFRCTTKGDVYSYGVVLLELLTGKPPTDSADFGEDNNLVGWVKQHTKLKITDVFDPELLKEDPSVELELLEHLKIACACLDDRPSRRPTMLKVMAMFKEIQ
# How it was run: as §1
SMILES,thermal shift delta Tm (LOC_OS01G01410-cb001),thermal shift delta Tm (LOC_OS01G02750-cb003),thermal shift delta Tm (LOC_OS01G10900-cb004),thermal shift delta Tm (LOC_OS01G13800-cb001),thermal shift delta Tm (LOC_OS01G14860-cb001),thermal shift delta Tm (LOC_OS01G21960-cb002),thermal shift delta Tm (LOC_OS01G39600-cb002),thermal shift delta Tm (LOC_OS01G48390-cb002),thermal shift delta Tm (LOC_OS01G51400-cb002),thermal shift delta Tm (LOC_OS01G52050-cb004)
O=c1ncn2nc(Sc3ccc(F)cc3F)ccc2c1-c1c(Cl)cccc1Cl,0.07 °C,0.77 °C,0.61 °C,0.23 °C,0.42 °C,0.49 °C,-0.38 °C,0.32 °C,0.15 °C,0.02 °C
CN1CC(O)C2=C/C(=N/NC(N)=O)C(=O)C=C21 (stereo not given) [Carbazochrome],0.3 °C,0.81 °C,-0.04 °C,-0.31 °C,0.31 °C,0.23 °C,0.14 °C,-0.01 °C,0.5 °C,-1.17 °C
CCCCNc1ncc(-c2ccc(CN3CCOCC3)cn2)c(NC2CCC(O)CC2)n1 (stereo not given),3.51 °C,2.08 °C,0.31 °C,-0.02 °C,1.13 °C,1.41 °C,0.62 °C,1.38 °C,0.2 °C,2.9 °C
CC[C@@H](N)CNc1ccnc(-c2cc(-c3cnn(C)c3)ccc2O)n1,0.15 °C,2.58 °C,0.85 °C,-0.28 °C,2.58 °C,2.15 °C,-0.05 °C,1.98 °C,0.28 °C,1.98 °C
CCc1cnn2c(NCc3ccc[n+]([O-])c3)cc(N3CCCC[C@H]3CCO)nc12,0.61 °C,2.64 °C,0.06 °C,0.02 °C,3.51 °C,0.49 °C,-0.18 °C,0.7 °C,0.2 °C,0.32 °C
CNC(=O)c1cc(Oc2ccc3nc(N[C@@H]4CCCC[C@H]4O)sc3c2)ccn1,0.03 °C,2.05 °C,1.18 °C,0.41 °C,-0.2 °C,0.67 °C,-0.55 °C,0.91 °C,0.42 °C,0.41 °C
Nc1nc(N)c2nc(-c3cccc(O)c3)c(-c3cccc(O)c3)nc2n1,0.47 °C,0.72 °C,1.95 °C,0.77 °C,1 °C,1.07 °C,-0.28 °C,0.4 °C,0.49 °C,1.16 °C
CN1CC[C@H](c2c(O)cc(O)c3c(=O)cc(-c4ccccc4Cl)oc23)[C@H](O)C1 [Flavopiridol (Alvocidib)],0.72 °C,0.39 °C,0.16 °C,0.35 °C,4.54 °C,1.94 °C,1.37 °C,0.03 °C,-0.2 °C,0.8 °C
COc1cccc(-n2c(=O)[nH]c3cc(Cl)n(-c4ccc(-c5cccc(OC)c5O)cc4)c3c2=O)c1,0.44 °C,1.69 °C,-0.02 °C,0.72 °C,0.13 °C,0.8 °C,-0.12 °C,1.54 °C,0.69 °C,0.03 °C
C=CC(=O)N[C@H]1CCOC[C@H]1Nc1ncc2cc(-c3c(Cl)c(OC)cc(OC)c3Cl)ccc2n1,0.19 °C,-0.27 °C,2.28 °C,-0.14 °C,0.4 °C,0.24 °C,-0.48 °C,0.49 °C,-0.01 °C,1.84 °C
Cc1cccc(Nc2nc(NC3CCCCC3N)ncc2C(N)=O)c1 (stereo not given),0.04 °C,1.48 °C,0.43 °C,-0.24 °C,1.5 °C,1.75 °C,0.32 °C,0.09 °C,0.29 °C,6.64 °C
COc1ccc(COc2ccc(Cc3cnc(N)nc3N)cc2OC)cc1,-0.12 °C,1.12 °C,2.07 °C,0.44 °C,0.12 °C,0.25 °C,0.89 °C,-0.01 °C,0.2 °C,0.04 °C
Nc1nccc(Oc2ccc3c(C(=O)Nc4cccc(C(F)(F)F)c4)cccc3c2)n1,0.89 °C,1.42 °C,0.88 °C,1.39 °C,3.82 °C,1.43 °C,0.93 °C,1.13 °C,0.12 °C,1.04 °C
O=c1nc(N2CCOCC2)oc2c(-c3cccc4c3sc3ccccc34)cccc12,0.12 °C,-0.86 °C,3.3 °C,-0.44 °C,0.6 °C,0.45 °C,-0.5 °C,0.27 °C,-0.4 °C,1.17 °C
c1ccc(-c2[nH]ncc2-c2ccnc3ccccc23)nc1,0.44 °C,0.87 °C,0.58 °C,0.69 °C,0.36 °C,0.76 °C,0.33 °C,0.11 °C,0.03 °C,0.61 °C
CN1CCN(Cc2ccc(NC(=O)Nc3ccc(Oc4ccnc(N)n4)cc3)cc2C(F)(F)F)CC1,0.75 °C,4.82 °C,0.41 °C,0.15 °C,7.67 °C,0.98 °C,0.62 °C,1.03 °C,0.2 °C,1.93 °C
CC[C@@H]1C(=O)N(C)c2cnc(Nc3ccc(C(=O)NC4CCN(C)CC4)cc3OC)nc2N1C1CCCC1,1.63 °C,-0.86 °C,-0.01 °C,-0.37 °C,-0.16 °C,0.05 °C,0.36 °C,-0.02 °C,-0.01 °C,0.06 °C
O=C1NC(=O)/C(=C/c2ccc3nccc(-c4ccncc4)c3c2)S1,1.21 °C,0.63 °C,0.95 °C,0.37 °C,0.98 °C,0.96 °C,1.76 °C,0.2 °C,0.08 °C,0.79 °C
CCCCCCCCCCCCc1ccc(S(=O)(=O)Nc2nncs2)cc1,0.38 °C,0.24 °C,0.46 °C,0.29 °C,0.62 °C,1.26 °C,0.44 °C,0.62 °C,-0.04 °C,1.1 °C
OCCn1cc(-c2cnc3nnn(Cc4ccc5ncccc5c4)c3n2)cn1,0.52 °C,0.79 °C,-0.12 °C,-0.25 °C,0.12 °C,0.14 °C,0.11 °C,0.2 °C,0.09 °C,0.09 °C
